According to PubChem BioAssay:
Results with a measured potency or affinity are listed apart. Results filed as inconclusive are left out. The source made the active and inactive calls. Unless noted, no rule for the calls is given here.

Tests used:
[1] = inhibitors of CMV-promoter luciferase reporter, dose response, counter-screen for Pax8 inhibitor project, cell-based, HEK293, luminescence, dry powder (AID 743020;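 active = signal-lowering compounds whose fitted half-maximal concentration is at or below twice the top tested dose in every run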;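 also: HEK293 cells stably expressing the CMV luciferase reporter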)
[2] = non-specific cell cytotoxicity, dose response, cytotoxicity control for PAX8 inhibitor project, plate reader, dry powder samples (AID 743021)
[3] = IGROV1 ovarian cancer cell cytotoxicity, dose response, PAX8 inhibitor project, plate reader, dry powder samples (AID 743043);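 also: more negative means fewer viable cells or more cytotoxicity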
[4] = IOSE-T80 ovarian epithelial cell cytotoxicity, dose response, cytotoxicity control for PAX8 inhibitor project, plate reader, dry powder samples (AID 743045);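 also: 0% = neutral control median and -100% = positive control median; more negative values mean more cell killing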
[5] = cytotoxicity in OVCAR8 ovarian cancer cells, dose response, PAX8 project, cell-based, plate reader, dry powder samples (AID 743197)
[6] = NIH:OVCAR-3 ovarian cancer cell cytotoxicity, dose response, PAX8 inhibitor project, plate reader, dry powder samples (AID 743044); details: max activity: at 35 µM, active compounds read low unless noted
[7] = A2780 ovarian cancer cell cytotoxicity, dose response, cytotoxicity control, plate reader, dry powder samples (AID 743046);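 also: 0% = neutral control wells and -100% = cytotoxic reference compound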
[8] = HepG2 cell cytotoxicity, dose response, cytotoxicity control, plate reader, cherry-pick, antagonist series (AID 743416);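 also: 0% = neutral control wells and -100% = positive control wells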

Measured: max activity

COc1cccc(-c2ccc([C@H]3[C@@H](CO)N(C(=O)Cc4ccccc4)[C@H]3C#N)cc2)c1
inactive: [1] | [2] | [3] | [4] | [5]

C[C@H](CO)N1C[C@H](C)[C@H](CN(C)S(=O)(=O)c2ccc(Cl)cc2)OCCCC[C@H](C)Oc2ccc(NS(=O)(=O)c3ccc(F)cc3)cc2C1=O
inactive: [1] | [2] | [3] | [6] 20.8% | [4] | [5]

C[C@@H]1CN([C@@H](C)CO)C(=O)Cc2cc(NS(=O)(=O)c3ccc(Cl)cc3)ccc2O[C@H]1CN(C)Cc1ccc(Oc2ccccc2)cc1
inactive: [1] | [2] | [4] | [7]

C[C@H]1CN([C@@H](C)CO)C(=O)Cc2cc(NC(=O)NC3CCCCC3)ccc2O[C@H]1CN(C)S(=O)(=O)c1ccc(Cl)cc1
not listed: [6] | [8]
inactive: all other assays above

C[C@H](CO)N1C[C@H](C)[C@H](CN(C)S(=O)(=O)c2ccc(Cl)cc2)OCCCC[C@H](C)Oc2ccc(NC(=O)Nc3ccc(C(F)(F)F)cc3)cc2C1=O
inactive: [1] | [3] | [4] | [5]

Cc1noc(C)c1S(=O)(=O)N(C)C[C@H]1OCCCC[C@@H](C)Oc2ccc(NS(=O)(=O)c3ccc(Cl)cc3)cc2C(=O)N([C@@H](C)CO)C[C@@H]1C
inactive: [1] | [2] | [3] | [4]

C[C@H](CO)N1C[C@H](C)[C@H](CN(C)Cc2ccc(C(F)(F)F)cc2)OCCCC[C@H](C)Oc2ccc(NS(=O)(=O)c3ccccc3)cc2C1=O
inactive: [1] | [4] | [7]

Cc1ccc(S(=O)(=O)N(C)C[C@H]2Oc3cc(C#Cc4ccncc4)ccc3S(=O)(=O)N([C@@H](C)CO)C[C@@H]2C)cc1
inactive: [1] | [2] | [3] | [4] | [7]

C[C@H]1CCCCO[C@H](CN(C)Cc2ccc(C(F)(F)F)cc2)[C@@H](C)CN([C@@H](C)CO)C(=O)c2cc(NC(=O)c3ccccc3)ccc2O1
inactive: [1] | [2] | [4] | [7] | [5]

Cc1ccsc1/C=N/Nc1cccc(C(=O)O)c1
inactive: [1] | [2] | [8]

C[C@@H]1CCCCO[C@@H](CN(C)C(=O)Nc2cccc3ccccc23)[C@H](C)CN([C@H](C)CO)C(=O)c2cc(NS(=O)(=O)c3ccc(F)cc3)ccc2O1
inactive: [1] | [2] | [6] 12.2% [at 0.26 µM, active compounds read low] | [4] | [7]

O=C(Nc1cccc(-c2ccc(N3CCCCC3)nn2)c1)C(F)(F)F
inactive: [2]

Cc1cc(C(C)(C)C)cc(C)c1Cn1c2[n+](c3ccc(C(F)(F)F)cc31)CCCCC2
inactive: [2]

Brc1ccc(-n2cc(-c3ccccc3)c3c(NN4CCOCC4)ncnc32)cc1
inactive: [2]

C[C@@H]1CCCCO[C@H](CN(C)C(=O)C2CCCCC2)[C@@H](C)CN([C@@H](C)CO)C(=O)c2cc(NC(=O)Nc3ccc(F)cc3)ccc2O1
inactive: [1] | [2] | [4]

COc1ccc(CCNc2nnc(Sc3nnnn3-c3ccccc3)s2)cc1OC
inactive: [2]

C[C@@H]1CCCCO[C@@H](CN(C)S(=O)(=O)c2ccc(Cl)cc2)[C@H](C)CN([C@H](C)CO)C(=O)c2cc(NS(=O)(=O)c3ccc(F)cc3)ccc2O1
inactive: [1] | [2] | [6] 22.4% [at 2.1 µM, active compounds read low] | [4] | [7] | [5]

CCCn1c(C)cc(C(=O)CN2C(=O)c3ccccc3S2(=O)=O)c1C
not listed: [4] | [5]
inactive: all other assays above

Cc1c(Nc2cc(Cl)c3nonc3c2[N+](=O)[O-])c(=O)n(-c2ccccc2)n1C
inactive: [2]

CSC(=Nc1ccccc1)N=C(SCc1ccccc1)N(C)C
inactive: [2]

C[C@@H]1CN([C@@H](C)CO)C(=O)Cc2cc(NC(=O)NC3CCCCC3)ccc2O[C@@H]1CN(C)Cc1ccc(-c2ccccc2)cc1
inactive: [1] | [2] | [3] | [6] 0% [active compounds read low] | [4] | [5]

Cn1nnnc1Sc1ncnc2scc(-c3cccc(S(C)(=O)=O)c3)c12
inactive: [2]

C[C@H]1CCCCO[C@H](CN(C)Cc2ccc(C(F)(F)F)cc2)[C@@H](C)CN([C@@H](C)CO)C(=O)c2cc(NS(=O)(=O)c3ccc(Cl)cc3)ccc2O1
inactive: [1] | [2] | [6] 16.3% [at 1 µM, active compounds read low] | [4] | [7]

C=C(C(=O)c1ccccc1)C(C(=C)C(=O)c1ccccc1)c1ccc(OC)cc1
inactive: [2]

COc1cc2nc(C3CCC3)nc(N3CCN(c4ccccc4OC)CC3)c2cc1OC
inactive: [2]

C[C@H]1CCCCO[C@@H](CN(C)Cc2ccc(C(F)(F)F)cc2)[C@@H](C)CN([C@@H](C)CO)C(=O)c2cc(NC(=O)c3ccccc3)ccc2O1
inactive: [1] | [2] | [4] | [7]

Cc1ccc(S(=O)(=O)Nc2ccc3c(c2)CC(=O)N([C@H](C)CO)C[C@H](C)[C@H](CN(C)S(=O)(=O)c2ccc(F)cc2)O3)cc1
not listed: [6] | [8]
inactive: all other assays above

C[C@@H]1CN([C@H](C)CO)C(=O)c2cc(NS(=O)(=O)c3ccc(Cl)cc3)ccc2O[C@@H](C)CCCCO[C@@H]1CN(C)Cc1ccccc1
inactive: [1] | [3] | [6] 22% [at 1 µM, active compounds read low] | [4] | [7] | [5]

Cc1ccc(S(=O)(=O)CC(CN2CCCCC2)N2CCCCC2)cc1 (stereo not drawn)
inactive: [1] | [2] | [6] | [4] | [7]

CCC(=O)NC(c1ccc(C)cc1)c1ccc2cccnc2c1O (stereo not drawn)
inactive: [2]

CCOC(=O)c1c(-c2ccc(F)cc2)csc1NC(=O)CN1C(=O)NC2(CCCCC2C)C1=O (stereo not drawn)
inactive: [2]
